# Source: PubChem BioAssay
# HEK293 viab = counter-screen for SNCA expression inhibitors: cell viability | 0.12% of 150,000 active | AID 1671193 | HEK-293-SNCA-luc viability, GF-AFC fluorescence, 24 h | Potency, µM (highest dose often 57.1 µM), without a hit: top-dose activity change, negative = cytotoxicity, hits mostly cytotoxic;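 further: potency means the concentration at half of the fitted maximal effect; 0% = DMSO-treated cells and -100% = medium-only wells without cells; nearly all actives have a fitted effect of over 30% in size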
#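 HEK-293-SNCA-luc cells (1500/well) plated 24 h, then exposed 24 h to a dilution series; GF-AFC added 30 min at 37C, fluorescence 405/540 nm; normalised to medium-only and DMSO wells, Hill fit.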
# IP6K1 inh = blocks human inositol hexakisphosphate kinase 1 | 0.81% of 140,000 active | IP6K1 kinase, ADP-Glo luminescence, 2 h; stronger effect = lower value | AID 1645851 | activity change, % (series mostly up to about 58 µM) | Q92551; in the data active means activity change below about -25%; further: on the % scale 0 is the no-effect control and ±100 the full control effect
#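 ADP-Glo luminescence measures ADP made by human IP6K1 during a 2 h RT reaction with ATP/IP6 (mix at 1.3 mM/130 uM); top library doses 57.5 and 19.1 uM final.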
# SNCA expr inhib = inhibitors of alpha-synuclein (SNCA) gene expression; HEK-293 SNCA-luciferase knock-in, luminescence, 24 h; Potency, µM (doses to about 57.2 µM), for inactives: at the highest dose activity change, negative = inhibition, usual class: inhibitors; 0.17% of 140,000 active;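 further: potency means the concentration at half of the fitted maximal effect; plate controls were DMSO cells for no effect and cell-free wells for full effect; nearly all actives have a fitted effect of over 45% in size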
# KDM5B inh = blocks human KDM5B histone demethylase activity; Q9UGL1; KDM5B demethylase, FDH-coupled NADH fluorescence (FDH is formaldehyde dehydrogenase); Potency, µM (titrated, usually from 57.7 µM), usual class: inhibitors; 2.6% of 220,000 active; AID 1347165; further: potency means the concentration at half of the fitted maximal effect; 0% is about no effect; nearly all actives have a fitted effect of over 70% in size
#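 Compound dilutions met 200 nM (final) KDM5BΔAP for 10 min at room temperature before substrate addition. The substrate mix held 12.5 µM H3K4me3 with cofactors 25 µM α-ketoglutarate and 50 µM Fe²⁺. NADH signal gain over 30 min defined activity.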
# * marks the source's active call; other numbers are inactive results; i = inactive; ? = inconclusive; / = no result given; [ ] = remark or other dose. In the library only some 3% were active in any assay of this set; here they are far more common. Unless noted, the call rests on the fitted dose curve; in most records, active means well fitted curve in the direction sought with a large enough effect; inconclusive means small, poorly fitted or top-dose-only effect, or another doubt; inactive means no such curve, though single readings can be large; an effect the other way counts as inactive or inconclusive.
SMILES,HEK293 viab,IP6K1 inh,SNCA expr inhib,KDM5B inh
COc1ccc(-c2c[nH]c3c(SCC(=O)Nc4ccc(OC)c(OC)c4)ncnc23)cc1,/,/,/,i
Fc1cccc(NC2CCCN(Cc3cccn3-c3nccs3)C2)c1 (stereo not drawn),8.2%,14.6,19.3%,i
Cc1ccc(C(=O)N[C@@H]2CN(c3ncccn3)C[C@H]2CO)nc1,-2.0%,6.6,5.2%,20µM*
CC(C)c1ccc(NC(=O)CCn2cnc3c2c(=O)n(C)c(=O)n3C)cc1,/,/,/,i
CC(c1cccs1)N(C)S(=O)(=O)c1cc(C(=O)O)cs1 (stereo not drawn),/,/,/,i
CCn1nc(C(=O)Nc2cc(S(=O)(=O)N(C)C)ccc2C)c2ccccc2c1=O,/,/,/,i
Cc1ccccc1Nc1cc2c(nc1-c1ccccc1)nc(C(=O)NCCN(C)C)n2C,?,8.1,-19.3%[87.6 µM],35.5µM*
COc1ccc2[nH]c3c(c2c1)CCNC31CCN(C(=O)C2CC=CC2)CC1,-6.9%[12.5 µM],-3.2,8.0%,22.4µM*
Cc1ccc(C(=O)NC2CCN(c3cc(-c4ccccc4)[nH]n3)C2)cc1 (stereo not drawn),-5.5%,0.7,6.1%,14.1µM*
Cn1ncc(N2CCC(CNC(=O)c3cccc4ccnn34)C2)cc1=O (stereo not drawn),7.1%,-3.1,-3.5%,28.2µM*
Cc1cc(C)c([S+](=O)([O-])c2nnn3c2nc(NCc2ccncc2)c2ccccc23)c(C)c1,-4.4%,7.4,-20.6%,?
N#C/C(=C/c1ccoc1)c1nc(-c2ccc(C3CCCCC3)cc2)cs1,/,/,/,i
NC(=O)c1noc2c1CN(c1cc(-c3ccccc3)nc3ccnn13)CC2,-15.7%,38.0,7.8%,25.1µM*
NC(=O)c1cccc(-c2cc3c(cn2)CN(Cc2ccccc2)CCN3)c1,-19.0%[87.6 µM],8.2,-5.9%[87.6 µM],31.6µM*
O=C(c1ccsc1)N1CCCC2(C1)Nc1cccnc1NC2=NC1CCCC1 (stereo not drawn),0.6%,12.1,-23.0%,8.91µM*
CC(C)CNC(=O)Cc1c[nH]c2ncc(-c3cnn(C)c3)cc12,-2.1%[87.6 µM],-14.2,4.8%[87.6 µM],39.8µM*
CCn1c2c(c(=O)n1-c1ccccc1)CCN(C(=O)CCc1cccnc1)C2,-5.6%[87.6 µM],12.1,2.0%[87.6 µM],i
CC(=O)N1CCN(c2ncccc2-c2cc(-c3ccccc3)nc3c(C)noc23)CC1,9.5%[87.6 µM],-11.8,-3.9%[87.6 µM],35.5µM*
Cc1ccc(CNC(=O)c2noc(-c3ccc4c(c3)OCO4)n2)cc1,12.0%,4.6,37.1%,35.5µM*
O=C(O)C1CCC(c2ccc(I)cc2)CC1 (stereo not drawn),/,/,/,i
CCOc1ccccc1CNC(=O)c1noc(-c2ccc3c(c2)OCO3)n1,1.8%,14.6,11.5%,31.6µM*
CC(C)c1ccc(NC(=O)c2cc3ccccc3oc2=O)cc1,/,/,/,i
COCCNC(=O)c1cc(C2CC2)nc2c1c(C1CCCN1)nn2C (stereo not drawn),0.8%,3.9,-0.1%,79.4µM*
CC(C)(C)c1coc2cc3o/c(=N/O)c4c(c3cc12)CCC4,/,/,/,i
FC(F)Oc1cccc(CNC2CCC3(CCNCC3)CC2)c1,-25.2%,8.9,-8.5%,i
SMILES,HEK293 viab,IP6K1 inh,SNCA expr inhib,KDM5B inh
Cc1ccc(NC(=O)Cn2ccn3nc(-c4ccc(F)cc4)c(CO)c3c2=O)cc1,6.9%,-1.8,5.5%,22.4µM*
CN1CCC(NC(=O)C2(C)CCc3cnc(N4CCOCC4)nc32)CC1 (stereo not drawn),13.0%[87.6 µM],9.0,?,35.5µM*
O=C(NCC1Cn2cccc2CN1Cc1ccccc1)c1ccncc1 (stereo not drawn),-6.2%,-9.6,7.8%,28.2µM*
O=C(CCN=C1NS(=O)(=O)c2ccccc21)N(Cc1ccc(F)cc1)C1CC1,/,/,/,i
CCOc1ccc(NC(=O)c2ccc(-c3nnc4ccc(NC(=O)C5CC5)cn34)cc2)cc1,-13.8%,-4.8,-11.1%,?
CN(C)C(CNC(=O)CCc1ncc(-c2ccc(F)cc2)o1)c1ccco1 (stereo not drawn),/,/,/,i
COc1ccccc1CCC(=O)N[C@@H]1CN(c2ccncn2)C[C@H]1CN(C)C,-10.4%,-4.6,-7.8%,i
CCc1ccc(C(=O)N2CCC(c3cc(-c4cccc(OC)c4)n[nH]3)CC2)cc1,8.2%,-7.0,32.5%,i
Cc1ccc2c(C(=O)N3CCCCCC3)cc(NC(=O)C3CCC3)cc2n1,4.8%,3.8,15.7%,31.6µM*
COc1cc(CNC(=O)c2cc(-c3ccc(F)cc3)cc3ncn(C)c23)ccn1,-11.4%[87.6 µM],6.7,23.8%[87.6 µM],31.6µM*
COc1ccccc1CC(=O)NC(C)C(=O)N1CCN(c2ccccn2)CC1 (stereo not drawn),5.8%,-3.1,4.5%,28.2µM*
COc1ccc(N(Cc2ccccc2)C(=O)c2nc(S(C)(=O)=O)ncc2Cl)cc1,6.31µM*,-25.8*,?,?
O=C(Nc1ccc(-n2cccn2)c(F)c1)C1CCCN1C(=O)c1ccco1 (stereo not drawn),/,/,/,i
COc1ccc(C)cc1NC(=O)COC(=O)c1ccccc1C,/,/,/,i
COC(=O)c1ccc(CNC(=O)c2ccccc2)cc1,/,/,/,i
CCN1C(=O)COc2ccc(NC(=O)c3cc(=O)c4cc(C)cc(C)c4o3)cc21,/,/,/,i
Cc1nc(N2CCC(NC(=O)c3cccc4[nH]ccc34)CC2)cc(C(F)(F)F)n1,-14.8%,-14.8,-9.2%,28.2µM*
Cc1ccc(NC(=O)C2CCN(c3cc(C(F)(F)F)ncn3)CC2)cc1,-13.4%,13.7,-3.7%,25.1µM*
NC(=O)Cn1ccc2cc(OCC3CCN(C(=O)C4CC4)CC3)cnc21,3.4%[87.6 µM],-8.6,?,35.5µM*
CN(C)CCNC(=O)c1cc(-c2ccc(F)cc2)cc2ncn(C)c12,9.9%[87.6 µM],0.7,15.2%[87.6 µM],28.2µM*
CC(C)CCNC(=O)NC(=O)CCl,/,/,/,i
O=c1cc(-c2ccccn2)oc2c(Nc3cccnc3)nccc12,-14.8%[87.6 µM],-18.8,-10.8%[87.6 µM],?
Cc1cc(-c2cc3c(nc2-c2ccccc2)nc(C(=O)NC2CCN(C)CC2)n3C)ccn1,-26.9%[87.6 µM],8.2,10.8%[87.6 µM],31.6µM*
CCC(=O)Nc1ccc2c(c1)nc(Cn1cccn1)n2CC(C)C,/,/,/,i
COc1cc(CNC(=O)c2cc(-c3cccc(N(C)C)c3)cc3ncn(C)c23)ccn1,-23.2%[87.6 µM],-0.3,74.5%[87.6 µM],i
O=C(c1cccc(Cl)c1)N1Cc2ccccc2CC2(CCCN2Cc2ccncc2)C1 (stereo not drawn),-20.2%,-10.8,-21.5%,50.1µM*
CCNC(=O)NC(=O)C(C)OC(=O)c1ccc2ccccc2n1 (stereo not drawn),/,/,/,i
Fc1ccc(CNC(=S)NCCc2ccc(Cl)cc2)cc1,/,/,/,i
O=C(NCCN1CCCC1)c1ccc(-c2ccc(N3CCSCC3)nc2)cc1,-14.2%,-7.1,24.6%,25.1µM*
